Test results from the supplement of paper PMC10849652.
The full data set covers some 7,900 targets. This sample favours those with a hit. About 0.6% of all pairs of compound and target were hits. A number with no mark means an inactive call.

Tests used:
Assay in all cases: log2 fold change, soluble protein after heating vs DMSO (PISA); higher = thermal stabilisation; K562 cells, 10 uM, 30 min; active = over 0.2 and 3.5 SD of the protein, either way, in both replicates (recomputed)
[1] = compound: CS(=O)(=O)c1ccc(-c2cnc(N)c(C(=O)Nc3ccccc3)n2)cc1
Outline: (§1)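 Soluble protein was quantified by TMTpro 16plex LC-MS/MS after channel sums were equalised. It was obtained as the supernatant after 21,000xg for 90 min from pooled aliquots of K562 cells (2×10^6 cells/mL, 10 μM compound, 30 min) heated for 3 min across 48°C-58°C and extracted in PBS with 0.5% NP-40 at 4°C. Thermal stability values are relative to control samples and come from duplicates. They are given as log2 fold changes.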

crizotinib = compound: C[C@@H](Oc1cc(-c2cnn(C3CCNCC3)c2)cnc1N)c1c(Cl)ccc(F)c1Cl [crizotinib]
Outline: as §1

[2] = compound: C[C@@H]1COCCN1C2=NC(=NC(=C2)C3(CC3)S(=O)(=O)C)C4=C5C=CNC5=CC=C4
Outline: as §1

[3] = compound: C[C@H](C1=CC=C(C=C1)C(=O)NC2=C3C=CNC3=NC=C2)N
Outline: as §1

duvelisib = compound: C[C@H](Nc1ncnc2nc[nH]c12)c1cc2cccc(Cl)c2c(=O)n1-c1ccccc1 [duvelisib]
Outline: as §1

gandotinib = compound: Cc1cc(Nc2cc(CN3CCOCC3)c3nc(C)c(Cc4ccc(Cl)cc4F)n3n2)n[nH]1 [gandotinib]
Outline: as §1

tozasertib = compound: Cc1cc(Nc2cc(N3CCN(C)CC3)nc(Sc3ccc(NC(=O)C4CC4)cc3)n2)n[nH]1 [tozasertib]
Outline: as §1

[4] = compound: Cc1cc(SCc2sc(-c3ccc(C(F)(F)F)cc3)nc2C)ccc1OCC(=O)O
Outline: as §1

doramapimod = compound: Cc1ccc(-n2nc(C(C)(C)C)cc2NC(=O)Nc2ccc(OCCN3CCOCC3)c3ccccc23)cc1 [doramapimod]
Outline: as §1

ispinesib = compound: Cc1ccc(C(=O)N(CCCN)[C@@H](c2nc3cc(Cl)ccc3c(=O)n2Cc2ccccc2)C(C)C)cc1 [ispinesib]
Outline: as §1

Sequence of UniProt P49448 (P49448 whole entry, looked up): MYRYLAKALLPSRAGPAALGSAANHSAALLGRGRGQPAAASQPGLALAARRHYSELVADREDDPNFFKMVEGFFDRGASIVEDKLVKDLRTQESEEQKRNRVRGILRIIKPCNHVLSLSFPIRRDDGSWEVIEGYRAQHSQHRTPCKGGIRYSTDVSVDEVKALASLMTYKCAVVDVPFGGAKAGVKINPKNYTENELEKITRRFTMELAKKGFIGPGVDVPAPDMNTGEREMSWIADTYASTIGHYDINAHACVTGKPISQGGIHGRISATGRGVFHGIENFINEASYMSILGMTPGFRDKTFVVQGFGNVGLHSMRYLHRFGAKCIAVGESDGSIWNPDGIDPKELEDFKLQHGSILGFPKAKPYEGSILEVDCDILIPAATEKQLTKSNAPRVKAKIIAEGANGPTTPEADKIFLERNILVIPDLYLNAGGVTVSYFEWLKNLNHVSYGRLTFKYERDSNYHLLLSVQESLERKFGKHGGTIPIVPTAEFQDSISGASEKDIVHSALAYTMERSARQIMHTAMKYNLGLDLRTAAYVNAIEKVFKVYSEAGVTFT
Sequence of UniProt Q9BTY2 (Q9BTY2 whole entry, looked up): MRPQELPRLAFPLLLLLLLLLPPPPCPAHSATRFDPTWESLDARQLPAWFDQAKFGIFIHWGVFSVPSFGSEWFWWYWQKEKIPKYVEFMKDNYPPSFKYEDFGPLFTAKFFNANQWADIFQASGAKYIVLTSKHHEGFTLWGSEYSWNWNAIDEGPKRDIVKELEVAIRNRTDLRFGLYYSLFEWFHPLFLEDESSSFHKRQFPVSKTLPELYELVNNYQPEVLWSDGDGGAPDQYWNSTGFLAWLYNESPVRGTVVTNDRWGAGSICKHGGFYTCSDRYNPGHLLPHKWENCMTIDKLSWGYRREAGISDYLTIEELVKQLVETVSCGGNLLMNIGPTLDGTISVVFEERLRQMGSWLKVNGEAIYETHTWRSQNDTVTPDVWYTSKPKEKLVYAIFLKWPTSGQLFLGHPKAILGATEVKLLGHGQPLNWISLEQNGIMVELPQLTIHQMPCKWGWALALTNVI
Sequence of UniProt P52597 (P52597 whole entry, looked up): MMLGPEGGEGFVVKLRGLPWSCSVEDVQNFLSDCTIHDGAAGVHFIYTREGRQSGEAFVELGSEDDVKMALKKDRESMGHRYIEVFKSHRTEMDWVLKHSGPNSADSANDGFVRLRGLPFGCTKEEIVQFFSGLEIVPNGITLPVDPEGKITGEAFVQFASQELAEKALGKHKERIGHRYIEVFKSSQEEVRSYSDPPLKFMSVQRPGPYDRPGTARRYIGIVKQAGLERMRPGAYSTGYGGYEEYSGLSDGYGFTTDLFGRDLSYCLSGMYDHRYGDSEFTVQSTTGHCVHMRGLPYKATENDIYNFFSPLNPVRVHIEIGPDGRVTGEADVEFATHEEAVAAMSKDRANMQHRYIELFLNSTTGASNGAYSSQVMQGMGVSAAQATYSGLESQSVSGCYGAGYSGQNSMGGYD
Sequence of UniProt P04035 (P04035 whole entry, looked up): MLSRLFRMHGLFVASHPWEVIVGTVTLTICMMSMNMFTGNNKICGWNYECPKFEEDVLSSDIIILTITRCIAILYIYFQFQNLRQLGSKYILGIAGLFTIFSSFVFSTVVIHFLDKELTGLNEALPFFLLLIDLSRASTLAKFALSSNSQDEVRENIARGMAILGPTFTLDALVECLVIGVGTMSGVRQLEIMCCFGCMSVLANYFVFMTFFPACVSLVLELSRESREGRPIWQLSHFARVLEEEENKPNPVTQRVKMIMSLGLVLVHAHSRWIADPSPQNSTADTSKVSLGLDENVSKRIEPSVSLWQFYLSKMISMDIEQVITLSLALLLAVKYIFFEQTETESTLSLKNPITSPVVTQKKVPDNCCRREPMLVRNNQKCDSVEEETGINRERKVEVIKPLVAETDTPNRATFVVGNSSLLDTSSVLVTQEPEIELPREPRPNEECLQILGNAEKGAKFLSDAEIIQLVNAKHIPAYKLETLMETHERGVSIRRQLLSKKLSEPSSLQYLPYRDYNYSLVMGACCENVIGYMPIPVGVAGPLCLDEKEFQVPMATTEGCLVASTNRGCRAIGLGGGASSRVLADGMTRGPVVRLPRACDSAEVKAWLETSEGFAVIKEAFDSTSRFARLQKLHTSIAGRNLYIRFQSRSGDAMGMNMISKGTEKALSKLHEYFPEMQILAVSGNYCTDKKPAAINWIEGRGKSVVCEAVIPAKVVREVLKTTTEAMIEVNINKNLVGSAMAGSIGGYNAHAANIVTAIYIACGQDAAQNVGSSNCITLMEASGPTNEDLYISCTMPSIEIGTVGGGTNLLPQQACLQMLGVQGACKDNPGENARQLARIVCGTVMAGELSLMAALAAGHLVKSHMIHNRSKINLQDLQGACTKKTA
Sequence of UniProt Q658Y4 (Q658Y4 whole entry, looked up): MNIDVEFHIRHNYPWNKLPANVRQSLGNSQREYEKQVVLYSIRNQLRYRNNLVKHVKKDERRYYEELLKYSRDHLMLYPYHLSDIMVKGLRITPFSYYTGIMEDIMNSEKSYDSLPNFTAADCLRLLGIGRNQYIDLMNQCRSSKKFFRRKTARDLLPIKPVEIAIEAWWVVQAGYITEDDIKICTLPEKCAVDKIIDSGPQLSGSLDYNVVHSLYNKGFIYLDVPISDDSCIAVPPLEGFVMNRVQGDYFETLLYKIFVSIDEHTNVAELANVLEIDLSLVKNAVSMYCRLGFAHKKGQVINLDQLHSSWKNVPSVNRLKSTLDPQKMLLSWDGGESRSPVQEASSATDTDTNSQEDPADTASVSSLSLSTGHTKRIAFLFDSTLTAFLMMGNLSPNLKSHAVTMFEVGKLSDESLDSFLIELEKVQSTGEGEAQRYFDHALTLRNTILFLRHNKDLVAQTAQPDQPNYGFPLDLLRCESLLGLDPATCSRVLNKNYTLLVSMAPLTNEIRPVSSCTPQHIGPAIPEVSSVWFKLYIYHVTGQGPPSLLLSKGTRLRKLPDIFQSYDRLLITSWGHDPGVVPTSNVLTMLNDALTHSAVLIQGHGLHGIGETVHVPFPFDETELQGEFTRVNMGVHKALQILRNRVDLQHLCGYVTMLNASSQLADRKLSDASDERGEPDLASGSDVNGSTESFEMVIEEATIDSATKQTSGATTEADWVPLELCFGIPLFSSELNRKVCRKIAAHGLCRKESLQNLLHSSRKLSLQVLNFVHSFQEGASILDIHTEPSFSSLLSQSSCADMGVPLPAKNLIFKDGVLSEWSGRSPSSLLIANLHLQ
Sequence of UniProt Q53GQ0 (Q53GQ0 whole entry, looked up): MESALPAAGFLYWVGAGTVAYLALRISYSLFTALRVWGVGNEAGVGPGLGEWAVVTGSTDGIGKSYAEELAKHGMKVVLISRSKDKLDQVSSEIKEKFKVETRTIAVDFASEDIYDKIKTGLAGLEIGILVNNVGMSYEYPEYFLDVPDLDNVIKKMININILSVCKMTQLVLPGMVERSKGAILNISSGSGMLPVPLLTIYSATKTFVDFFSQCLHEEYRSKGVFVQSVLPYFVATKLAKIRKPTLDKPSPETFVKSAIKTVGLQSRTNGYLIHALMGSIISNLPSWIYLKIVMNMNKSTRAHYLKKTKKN
Sequence of UniProt O14893 (O14893 whole entry, looked up): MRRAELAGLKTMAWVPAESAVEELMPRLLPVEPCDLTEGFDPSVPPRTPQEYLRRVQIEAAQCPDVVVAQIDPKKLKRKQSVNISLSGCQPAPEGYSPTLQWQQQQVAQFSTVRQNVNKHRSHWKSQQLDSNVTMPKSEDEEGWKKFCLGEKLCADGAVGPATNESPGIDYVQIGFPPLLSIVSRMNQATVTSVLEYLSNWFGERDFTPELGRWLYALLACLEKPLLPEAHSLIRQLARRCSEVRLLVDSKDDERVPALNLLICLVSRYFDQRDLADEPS
Sequence of UniProt P46976 (P46976 whole entry, looked up): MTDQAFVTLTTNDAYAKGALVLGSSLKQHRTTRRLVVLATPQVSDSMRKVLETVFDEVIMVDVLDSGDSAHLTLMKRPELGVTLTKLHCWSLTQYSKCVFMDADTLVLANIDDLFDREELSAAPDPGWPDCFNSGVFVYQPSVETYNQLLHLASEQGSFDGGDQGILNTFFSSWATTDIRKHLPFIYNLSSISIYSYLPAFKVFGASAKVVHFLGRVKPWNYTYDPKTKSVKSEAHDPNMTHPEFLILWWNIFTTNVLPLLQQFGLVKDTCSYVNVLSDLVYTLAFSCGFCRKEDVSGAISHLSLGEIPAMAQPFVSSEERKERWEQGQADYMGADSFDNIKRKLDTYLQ
Sequence of UniProt O43824 (O43824 whole entry, looked up): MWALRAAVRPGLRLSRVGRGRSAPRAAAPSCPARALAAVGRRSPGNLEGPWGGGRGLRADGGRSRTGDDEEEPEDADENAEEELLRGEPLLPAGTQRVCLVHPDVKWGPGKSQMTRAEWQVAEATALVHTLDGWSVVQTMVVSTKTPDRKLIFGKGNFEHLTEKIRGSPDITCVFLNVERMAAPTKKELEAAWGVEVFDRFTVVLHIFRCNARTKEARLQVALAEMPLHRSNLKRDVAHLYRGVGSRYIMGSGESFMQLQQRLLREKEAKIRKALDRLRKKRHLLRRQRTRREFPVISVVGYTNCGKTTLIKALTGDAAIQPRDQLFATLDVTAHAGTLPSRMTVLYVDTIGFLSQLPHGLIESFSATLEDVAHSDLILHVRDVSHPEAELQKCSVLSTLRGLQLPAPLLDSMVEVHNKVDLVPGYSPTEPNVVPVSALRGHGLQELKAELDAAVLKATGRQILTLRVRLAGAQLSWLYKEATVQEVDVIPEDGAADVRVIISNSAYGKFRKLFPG
Sequence of UniProt Q9NP66 (Q9NP66 whole entry, looked up): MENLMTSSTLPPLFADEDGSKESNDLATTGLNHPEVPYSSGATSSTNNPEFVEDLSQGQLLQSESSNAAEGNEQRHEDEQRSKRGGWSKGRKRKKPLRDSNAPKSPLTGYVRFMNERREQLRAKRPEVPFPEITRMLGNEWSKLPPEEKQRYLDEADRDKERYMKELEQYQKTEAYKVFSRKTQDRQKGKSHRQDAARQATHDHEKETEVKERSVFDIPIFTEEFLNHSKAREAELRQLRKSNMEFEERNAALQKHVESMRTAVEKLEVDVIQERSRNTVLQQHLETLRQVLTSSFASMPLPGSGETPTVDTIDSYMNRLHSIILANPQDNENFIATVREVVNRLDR

| Target | log2 fold change [1] | log2 fold change (crizotinib) | log2 fold change [2] | log2 fold change [3] | log2 fold change (duvelisib) | log2 fold change (gandotinib) | log2 fold change (tozasertib) | log2 fold change [4] | log2 fold change (doramapimod) | log2 fold change (ispinesib) |
| --- | --- | --- | --- | --- | --- | --- | --- | --- | --- | --- |
| FUCA2 (UniProt Q9BTY2) | 0.021 | -0.002 | 0.017 | -0.05 | 0.007 | 0.041 | -0.008 | 0.014 | 0.058 | -0.001 |
| GYG1 (UniProt P46976) | -0.223 | -0.037 | -0.15 | 0.018 | -0.057 | -0.12 | 0.072 | 0.09 | 0.072 | -0.12 |
| FBXO42 (UniProt Q6P3S6) | 0.077 | 0.4 (active) | 0.127 | -0.064 | 0.076 | -0.022 | 0.105 | 0.063 | 0.01 | -0.015 |
| GALNT4 (UniProt Q8N4A0) | 0.047 | -0.068 | 0.156 | 0.017 | 0.09 | -0.153 | -0.028 | 0.036 | 0.013 | 0.04 |
| ICAM1 (UniProt P05362) | 0.052 | 0.142 | 0.026 | -0.069 | 0.024 | -0.134 | -0.062 | -0.054 | -0.012 | 0.121 |
| HSD17B12 (UniProt Q53GQ0) | 0.046 | 0.191 | 0.012 | -0.061 | 0.063 | 0.371 (active) | -0.018 | 0.055 | -0.009 | 0.243 |
| HMGCR isoform 3 (UniProt P04035) | -0.259 | 0.071 | -0.234 | -0.004 | 0.003 | 0.092 | -0.088 | -0.065 | 0.025 | 0.111 |
| GLUD2 (UniProt P49448) | 0.102 | 0.003 | 0.011 | -0.062 | 0.191 | 0.064 | -0.095 | 0.016 | 0.041 | 0 |
| HIST2H3A (UniProt Q71DI3) | -0.106 | -0.327 | -0.204 | 0.399 | -0.359 | -0.014 | 0.106 | -0.031 | 0.098 | -0.081 |
| FERMT3 (UniProt Q86UX7) | 0.038 | -0.091 | 0.02 | -0.04 | 0.005 | -0.064 | 0.022 | 0.057 | 0.001 | -0.04 |
| HDGFL2 (UniProt Q7Z4V5) | 0.086 | -0.007 | -0.052 | -0.04 | -0.047 | 0.005 | -0.004 | -0.061 | -0.045 | 0.019 |
| GSR (UniProt P00390) | 0.009 | 0.046 | 0.029 | -0.085 | 0.014 | 0.002 | -0.011 | -0.02 | -0.047 | -0.003 |
| GNPAT (UniProt O15228) | 0.029 | -0.071 | 0.087 | -0.088 | 0.021 | -0.076 | -0.002 | 0.06 | 0.034 | -0.006 |
| GNB2 (UniProt P62879) | 0.084 | 0.134 | 0.024 | -0.13 | 0.046 | -0.095 | 0.017 | 0 | 0.009 | 0.062 |
| HMG20A (UniProt Q9NP66) | -0.042 | 0.07 | -0.018 | -0.199 | 0 | 0.104 | -0.035 | -0.087 | 0.071 | 0.352 |
| FDPS (UniProt P14324) | 0.07 | -0.768 (active) | 0.073 | 0.117 | 0.059 | -0.091 | -0.193 | 0.222 | 0.004 | -0.493 (active) |
| GTPBP6 (UniProt O43824) | -0.002 | 0.012 | 0.197 | -0.066 | -0.002 | 0.003 | 0.087 | -0.006 | 0.06 | 0.076 |
| GLCCI1 (UniProt Q86VQ1) | -0.008 | 0.045 | 0.024 | 0.026 | 0.023 | 0.079 | 0.009 | 0.044 | -0.032 | 0.239 |
| HEXB (UniProt P07686) | -0.009 | -0.377 (active) | 0.058 | -0.021 | 0.008 | -0.013 | 0.012 | -0.031 | -0.007 | -0.128 |
| H2AFX (UniProt P16104) | -0.09 | -0.096 | -0.39 | 0.479 | -0.128 | 0.087 | 0.073 | -0.078 | 0.348 | -0.222 |
| HK2 (UniProt P52789) | -0.156 | 0.082 | 0.03 | -0.014 | 0.014 | -0.297 (active) | -0.028 | 0.013 | -0.026 | 0.161 |
| HNRNPF (UniProt P52597) | -0.016 | -0.152 | 0.047 | -0.004 | -0.061 | -0.07 | 0.071 | 0.119 | -0.03 | -0.092 |
| GMEB1 (UniProt Q9Y692) | -0.036 | 0.02 | 0.04 | -0.045 | 0.025 | -0.11 | 0.03 | 0.049 | -0.038 | 0.01 |
| GCC2 (UniProt Q8IWJ2) | 0.04 | -0.01 | -0.104 | 0.246 | -0.007 | 0.081 | 0.113 | 0.048 | 0.136 | -0.173 |
| FAM91A1 (UniProt Q658Y4) | -0.11 | -0.006 | 0.192 | -0.034 | -0.008 | -0.08 | 0.022 | -0.001 | -0.012 | 0.014 |
| GEMIN2 (UniProt O14893) | 0.032 | -0.043 | 0.001 | 0.061 | -0.129 | 0.02 | – | -0.013 | 0.029 | -0.149 |
